From PubChem BioAssay AID808 (Columbia University Molecular Screening Center, 2007) come the findings set out here.

Screen size: about 93,000 compounds; about 180 (0.19%) were called active. The sample as a whole holds a higher share of actives than the screen did. Unmarked numbers belong to inactive results.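 Rule for the calls: active = activation above the screen mean plus 3 SD, with well images confirming the hit on visual review (cut at about 28% in these data, passing the limit was not always enough); inconclusive = activation above that limit but images do not confirm it; inactive = activation not above that limit.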

The test can be described thus: enhancers of endothelial VCAM-1 upregulation by TNFa – imaging, HUVEC, TNFa stimulus, immunofluorescence, primary screen (AID 808).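 Note: signal is the number of cytoplasmic VCAM-1 stained grains per positive cell.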 To be noted: HUVEC TNFa-stimulated VCAM-1 immunofluorescence, high-content imaging; at 2 µM; active compounds read high; scaled per plate to unstimulated/TNFa-only wells.
As to `COc1ccc(C(C(=O)NCc2ccccc2)N(Cc2cccs2)C(=O)c2cnccn2)cc1` (configuration not stated), the activation was -2.8%.
`O=C(Nc1ncc2c(n1)CC(c1ccco1)CC2=O)c1ccc(Cl)cc1` (configuration not stated): the activation is -91.4%.
For the compound `CCOC(=O)N1CCC(NC(=O)c2ccc3nc(N4CCOCC4)sc3c2)CC1`, the activation was -2.2%.
In the case of `Cc1nnc(SCC(=O)NC2CCCC2)s1`, the activation was -13.9%.
The same measure for `CCC(CC)c1nnc(NS(=O)(=O)Cc2ccccc2)s1`: 11.2%.
In the case of `O=C(COC(=O)C12CC3CC(CC(C3)C1)C2)NCc1ccco1`, the activation is 3.3%.
Consider `COc1ccc(OC)c(N=Cc2c(O)[nH]c3ccccc23)c1`, for which the activation was 41.3% (active).
For the compound `COc1cc(-c2nc(-c3ccncc3)no2)cc(OC)c1OC`, the activation was 1.5%.
Turning to `CCCNS(=O)(=O)c1ccc2c(c1)CCCN2C(C)=O`, the activation is -100%.
As for `Cc1cc(=O)oc2cc(OCC3CC(c4ccccc4Cl)=NO3)ccc12` (configuration not stated), the figure is -59.7%; as for `CCCN1Cc2cccc(C(=O)Nc3ccc(S(=O)(=O)N4CCCCCC4)cc3)c2C1=O`, 1.5%; as for `COc1ccc(-c2nnc(SCC(=O)NC3CCCCC3)o2)cc1OC`, -87.2%.
For `C=CCOc1ccc(/C=N/n2cncn2)cc1OC`, the activation is 4.4%.
As for `CCCN1C(=O)C(NC(C)=O)c2cc(OC)ccc21` (configuration not stated), the figure is -5.9%; as for `Brc1ccc(-c2nnc(-c3ccccc3)o2)o1`, 20.5%; as for `CC(=O)c1ccc(OCCN2CCOCC2)cc1`, -16.7%.
`O=C(CO/N=C/c1ccccc1O)NNC(=O)c1ccccc1Cl`: the activation is 2.1%.
On to `O=C(NCc1ccco1)c1sc2cccc(F)c2c1Cl`, for which the activation is 0.7%.
Consider `COCCNS(=O)(=O)c1cc(Br)ccc1OC`, for which the activation is 35.9% (active).
As for `CCCNS(=O)(=O)c1ccc(CCC(=O)NCc2cccnc2)cc1`, the activation is 34.1%.
Consider `CSCc1cc(N2CCOCC2)nc(SCc2ccc(Cl)cc2Cl)n1`, for which the activation is -7.6%.
On to `Cc1ccc(S(=O)(=O)NC(=O)N2CCCC(C)(C)C2)cc1`, for which the activation is 4.1%.
For the compound `Cc1ccc2c(Cl)c(C(=O)NCCCn3ccnc3)sc2c1`, the activation is -28.3%.
As for `NC(=O)CCCC1=NS(=O)(=O)c2ccccc2N1`, the activation is 2.1%.
`CSCCC(C(=O)NC1=NCCS1)N1C(=O)c2ccccc2C1=O` (configuration not stated): the activation was 5.7%.
With `Cc1cc(=O)oc(C)c1C(=O)NC1CC(C)(C)NC(C)(C)C1`, the activation is 12.6%.
As to `CC(=O)c1cccc(S(=O)(=O)N2CCC(n3nnc4cc(F)ccc43)CC2)c1`, the activation is -54.7%.
Turning to `C/C(=C\C(=O)c1cccnc1)Nc1ccc(C)c(C)c1`, the activation was -89.1%.
On to `O=[N+]([O-])c1ccccc1/C=N/n1c(COc2ccccc2)n[nH]c1=S`, for which the activation is -14.7%.
The same measure for `Cc1ccc(-c2csc(NC(=O)c3cccs3)n2)cc1`: 5.6%; for `CCOC(=O)c1ccc(NC(=O)CSc2ncccn2)cc1`: 21.4%; for `COc1ccc(-c2cc(C(F)(F)F)nc(SCCC(=O)NCc3ccco3)n2)cc1`: -32.5%.
With `Cc1c(Nc2cc(N3CCCC(C)C3)c3nonc3c2[N+](=O)[O-])c(=O)n(-c2ccccc2)n1C` (configuration not stated), the activation was -5.2%.
As for `COc1cc(/C=N/NC(=O)Nc2ccccc2)ccc1OCCOc1ccccc1C`, the activation is -51.1%.
The same measure for `COC(=O)c1sc2ncccc2c1OCc1ccc(Cl)cc1Cl`: -10.3%.
Regarding `CCOc1ccc(N=C2NC(=O)S/C2=C\c2ccc(O)cc2)cc1`, the activation was 29.2% (active).
As for `C=C(Br)CN1CCN(CC(=C)Br)CC1`, the figure is 17.8%; as for `CC(C)C(=O)N1CCN(c2nc(-c3ccccc3)c3c(c2C#N)CC(C)(C)OC3)CC1`, -36.7%; as for `CCn1c(NC(=O)c2ccccc2)c(-c2cccs2)c(=O)c2ccccc21`, -8.7%.
For the compound `COc1cccc(OCc2cc(/C=N/NC(=O)c3nc(Cl)c(Cl)c(N)c3Cl)ccc2OC)c1`, the activation was -6.7%.
For `Cc1cc(C)n(-c2nc(O)cc(=O)[nH]2)n1`, the activation is -0.9%.
`O=C(c1ccco1)N1CCN(CC(=O)N(C2CCCCC2)C2CCS(=O)(=O)C2)CC1` (configuration not stated): the activation is -39.3%.
As for `COC(=O)c1ccc(NC(=O)Nc2ccc(C)cc2)cc1`, the figure is -1.4%; as for `COc1ccc2c(c1OC)C(=O)N(c1ncn[nH]1)C2`, -7.1%.
Turning to `O=C(CS(=O)(=O)Cc1ccccc1)NCC1CCCO1` (configuration not stated), the activation is 24.8%.
On to `Cc1cnc(NC(=O)C2CCCC2)s1`, for which the activation is -57.6%.
As for `CCC(c1nnnn1Cc1ccco1)N(CCc1ccccc1)Cc1cc2cccc(C)c2[nH]c1=O` (configuration not stated), the figure is -0.4%; as for `CCN(CC)P(=O)(/C(Cl)=C\Nc1c(C)n(C)n(-c2ccccc2)c1=O)N(CC)CC`, 10.1%; as for `O=[N+]([O-])c1ccccc1OCCCCN1CCCCC1`, -6.6%.
As for `CC(=O)c1cnn(-c2cc(Oc3ccc(F)cc3)ncn2)c1C`, the activation was 50.8% (active).
For the compound `Cc1c(C(=O)OCC(=O)N(CCC#N)c2ccccc2)oc2c1ccc1ccccc12`, the activation was -4.9%.
`CC(=O)Nn1cc2c(=O)n(C)c(=O)n(C)c2c1`: the activation was -8.2%.
Take `CC(C)OC(=O)c1cc(NC(=O)C2C3CCC(O3)C2C(=O)O)cc(C(=O)OC(C)C)c1` (configuration not stated): the activation is 15.7%.
For `C=C(Cl)COC(=O)C1C2C=CC(C2)C1C(=O)O` (configuration not stated), the activation was 12.1%.
Consider `COc1cccc(C(=O)Nc2ccc(NC(=O)c3ccco3)cn2)c1`, for which the activation is 8.2%.
Turning to `CC(C)Nc1nc(N(c2ccccc2)c2ccccc2)nc(-n2ccnc2)n1`, the activation was 3.2%.
As for `CSc1ccc(CCNC(=O)C2CCN(c3nnc(-n4cccc4)s3)CC2)cc1`, the figure is -2.8%; as for `COc1ccc(-n2nnnc2SCC(=O)c2ccc(OC)c(OC)c2)cc1`, -6.6%.
The same measure for `Cc1ccc(OCc2nnc(NC(=O)OCC(C)C)s2)cc1`: 0.2%; for `Cc1cccc(C(=O)NCCCN2CCCC2=O)c1`: 26%.
Turning to `O=C(Cc1ccc(-n2c(=O)[nH]c3ccccc3c2=O)cc1)N1CCN(c2cccc(Cl)c2)CC1`, the activation was -1.2%.
On to `COc1ccc(Nc2cc(=O)oc3ccccc23)cc1`, for which the activation is -88.9%.
